# Data reported in publication PMC7862700, “An all-to-all approach to the identification of sequence-specific readers for epigenetic DNA modifications on cytosine”.
# Tests used:
# Assay in all cases: DAPPL (digital affinity profiling via proximity ligation, sequencing); 10 mM Tris-HCl pH 7.5, 50 mM NaCl, 1 mM DTT, 4% glycerol, room temperature, 30 min; GST-TFs on glutathione beads, 16-mer random dsDNA library, 0.1% formaldehyde crosslink after washing; high values mean tight binding
# [1] = target: T1, FLI1 (Homo sapiens, UniProt Q01543 1-452); conditions: protein: recombinant; tags: N-terminal GST; dsDNA, one strand shown
# T1 sequence: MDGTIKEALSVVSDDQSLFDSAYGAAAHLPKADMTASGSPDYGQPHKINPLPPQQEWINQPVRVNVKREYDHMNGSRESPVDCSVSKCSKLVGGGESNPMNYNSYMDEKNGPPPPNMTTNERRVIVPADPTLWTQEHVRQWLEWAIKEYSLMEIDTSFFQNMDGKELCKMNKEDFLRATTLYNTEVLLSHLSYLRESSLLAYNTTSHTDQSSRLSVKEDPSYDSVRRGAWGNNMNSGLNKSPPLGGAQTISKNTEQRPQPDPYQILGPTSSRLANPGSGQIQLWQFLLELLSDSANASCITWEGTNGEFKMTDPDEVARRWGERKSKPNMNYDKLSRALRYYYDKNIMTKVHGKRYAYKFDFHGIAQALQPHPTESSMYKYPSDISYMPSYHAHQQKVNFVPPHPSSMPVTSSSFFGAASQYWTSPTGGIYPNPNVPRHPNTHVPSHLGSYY
# Outline: (§1)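 Human transcription factors were made in yeast as GST fusions, captured on glutathione beads and barcoded with DNA. With a tag-only sample included, the pool was incubated with 200 nmole of a random double-stranded 16-mer DNA library in Tris/NaCl/DTT/glycerol buffer at room temperature for 30 min, then crosslinked with 0.1% formaldehyde after washing, ligated by proximity, amplified and sequenced. For binding signal, each hexamer's read frequency for a factor is divided by its frequency for the tag-only sample.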
# [2] = target: T2, ELK1 (Homo sapiens, UniProt P19419 1-428); conditions: protein: recombinant; tags: N-terminal GST; dsDNA, one strand shown
# T2 sequence: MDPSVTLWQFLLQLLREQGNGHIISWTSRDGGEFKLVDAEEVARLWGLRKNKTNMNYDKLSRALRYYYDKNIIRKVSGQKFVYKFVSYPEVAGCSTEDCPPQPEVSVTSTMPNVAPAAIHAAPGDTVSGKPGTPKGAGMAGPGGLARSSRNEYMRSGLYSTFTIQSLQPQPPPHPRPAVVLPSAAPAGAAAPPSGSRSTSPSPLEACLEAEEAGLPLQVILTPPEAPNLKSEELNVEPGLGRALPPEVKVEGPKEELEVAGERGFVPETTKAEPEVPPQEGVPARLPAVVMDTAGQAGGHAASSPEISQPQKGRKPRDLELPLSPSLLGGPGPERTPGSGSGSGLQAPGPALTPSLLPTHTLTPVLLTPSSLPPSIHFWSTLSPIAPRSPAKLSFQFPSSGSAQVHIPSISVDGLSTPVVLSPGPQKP
# Outline: as §1
# [3] = target: T3, GABPA (Homo sapiens, UniProt Q06546 1-454); conditions: protein: recombinant; tags: N-terminal GST; dsDNA, one strand shown
# T3 sequence: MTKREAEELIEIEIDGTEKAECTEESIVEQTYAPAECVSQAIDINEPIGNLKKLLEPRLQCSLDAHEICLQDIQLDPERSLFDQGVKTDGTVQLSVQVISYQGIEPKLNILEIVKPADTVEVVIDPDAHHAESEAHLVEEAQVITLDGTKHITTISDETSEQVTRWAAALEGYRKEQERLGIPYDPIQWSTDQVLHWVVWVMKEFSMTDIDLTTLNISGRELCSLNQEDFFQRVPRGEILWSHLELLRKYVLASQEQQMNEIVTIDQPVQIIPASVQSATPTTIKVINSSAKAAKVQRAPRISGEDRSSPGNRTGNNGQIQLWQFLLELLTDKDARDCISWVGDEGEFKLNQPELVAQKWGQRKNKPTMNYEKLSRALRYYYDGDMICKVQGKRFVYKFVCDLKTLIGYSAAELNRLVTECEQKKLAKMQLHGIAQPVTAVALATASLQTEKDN
# Outline: as §1
# [4] = target: T4, ERG (Homo sapiens, UniProt P11308 1-479); conditions: protein: recombinant; tags: N-terminal GST; dsDNA, one strand shown
# T4 sequence: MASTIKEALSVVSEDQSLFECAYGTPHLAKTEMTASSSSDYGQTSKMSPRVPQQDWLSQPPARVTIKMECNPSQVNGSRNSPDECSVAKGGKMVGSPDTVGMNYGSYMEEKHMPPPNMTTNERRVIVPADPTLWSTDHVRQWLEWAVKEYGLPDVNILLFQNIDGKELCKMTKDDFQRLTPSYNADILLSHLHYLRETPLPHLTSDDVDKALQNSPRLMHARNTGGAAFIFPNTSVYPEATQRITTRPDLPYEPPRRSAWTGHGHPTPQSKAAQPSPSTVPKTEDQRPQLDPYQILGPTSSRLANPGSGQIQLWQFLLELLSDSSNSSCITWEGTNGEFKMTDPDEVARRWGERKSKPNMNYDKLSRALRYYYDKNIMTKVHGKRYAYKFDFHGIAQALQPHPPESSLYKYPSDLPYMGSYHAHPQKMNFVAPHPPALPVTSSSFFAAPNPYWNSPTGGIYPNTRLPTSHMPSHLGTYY
# Outline: as §1
# [5] = target: ELF1 (Homo sapiens, UniProt P32519 1-619); conditions: protein: recombinant; tags: N-terminal GST; dsDNA, one strand shown
# ELF1, sequence (P32519 whole entry): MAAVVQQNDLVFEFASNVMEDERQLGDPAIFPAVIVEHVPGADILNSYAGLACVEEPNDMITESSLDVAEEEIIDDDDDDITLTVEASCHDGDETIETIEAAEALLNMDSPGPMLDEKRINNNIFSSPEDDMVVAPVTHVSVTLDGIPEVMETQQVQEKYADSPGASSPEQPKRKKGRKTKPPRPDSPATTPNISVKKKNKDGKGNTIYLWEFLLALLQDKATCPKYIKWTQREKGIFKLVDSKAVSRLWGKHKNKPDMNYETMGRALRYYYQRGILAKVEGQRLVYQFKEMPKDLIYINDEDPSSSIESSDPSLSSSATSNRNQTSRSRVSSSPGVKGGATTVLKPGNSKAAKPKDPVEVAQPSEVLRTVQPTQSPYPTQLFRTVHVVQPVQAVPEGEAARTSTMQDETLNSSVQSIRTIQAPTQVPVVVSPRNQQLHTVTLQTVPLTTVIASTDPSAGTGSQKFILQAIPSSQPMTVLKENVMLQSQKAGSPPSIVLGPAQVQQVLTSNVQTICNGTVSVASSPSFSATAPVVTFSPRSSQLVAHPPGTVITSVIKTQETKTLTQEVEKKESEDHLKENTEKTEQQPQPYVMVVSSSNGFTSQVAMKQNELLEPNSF
# Outline: as §1
# [6] = target: T5, EHF (Homo sapiens, UniProt Q9NZC4 1-300); conditions: protein: recombinant; tags: N-terminal GST; dsDNA, one strand shown
# T5 sequence: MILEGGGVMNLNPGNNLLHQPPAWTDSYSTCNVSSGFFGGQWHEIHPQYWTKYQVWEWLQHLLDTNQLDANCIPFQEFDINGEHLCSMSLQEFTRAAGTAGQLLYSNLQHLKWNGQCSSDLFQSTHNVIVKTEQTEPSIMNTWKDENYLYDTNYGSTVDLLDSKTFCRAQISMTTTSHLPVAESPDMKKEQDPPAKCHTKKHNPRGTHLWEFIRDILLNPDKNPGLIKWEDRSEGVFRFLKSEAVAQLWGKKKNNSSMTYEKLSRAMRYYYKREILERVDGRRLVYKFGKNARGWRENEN
# Outline: as §1
# [7] = target: SPI1 (Homo sapiens, UniProt P17947 1-270); conditions: protein: recombinant; tags: N-terminal GST; dsDNA, one strand shown
# Outline: as §1
# [8] = target: SPIB (Homo sapiens, UniProt Q01892 1-262); conditions: protein: recombinant; tags: N-terminal GST; dsDNA, one strand shown
# SPIB, sequence (Q01892 whole entry): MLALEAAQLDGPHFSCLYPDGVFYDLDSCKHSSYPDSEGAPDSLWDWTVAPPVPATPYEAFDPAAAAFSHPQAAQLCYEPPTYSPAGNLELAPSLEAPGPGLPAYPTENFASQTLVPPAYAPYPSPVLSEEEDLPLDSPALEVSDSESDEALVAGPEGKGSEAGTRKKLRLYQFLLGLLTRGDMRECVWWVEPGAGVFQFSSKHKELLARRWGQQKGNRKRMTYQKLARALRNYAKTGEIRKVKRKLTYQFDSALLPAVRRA
# Outline: as §1
# [9] = target: T6, ELK3 (Homo sapiens, UniProt P41970 1-407); conditions: protein: recombinant; tags: N-terminal GST; dsDNA, one strand shown
# T6 sequence: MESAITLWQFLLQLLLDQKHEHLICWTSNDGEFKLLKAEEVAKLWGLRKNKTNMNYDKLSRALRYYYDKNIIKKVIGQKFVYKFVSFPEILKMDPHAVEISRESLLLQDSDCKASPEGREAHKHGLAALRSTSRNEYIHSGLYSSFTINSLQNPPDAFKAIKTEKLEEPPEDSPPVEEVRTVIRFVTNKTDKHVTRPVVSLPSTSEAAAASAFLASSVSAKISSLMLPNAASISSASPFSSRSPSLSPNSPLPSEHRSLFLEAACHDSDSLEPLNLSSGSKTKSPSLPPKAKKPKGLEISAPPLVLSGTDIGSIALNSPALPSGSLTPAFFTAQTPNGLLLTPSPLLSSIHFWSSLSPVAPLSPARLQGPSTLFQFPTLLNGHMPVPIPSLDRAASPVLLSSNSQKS
# Outline: as §1
# [10] = target: T7, FEV (Homo sapiens, UniProt Q99581 1-238); conditions: protein: recombinant; tags: N-terminal GST; dsDNA, one strand shown
# T7 sequence: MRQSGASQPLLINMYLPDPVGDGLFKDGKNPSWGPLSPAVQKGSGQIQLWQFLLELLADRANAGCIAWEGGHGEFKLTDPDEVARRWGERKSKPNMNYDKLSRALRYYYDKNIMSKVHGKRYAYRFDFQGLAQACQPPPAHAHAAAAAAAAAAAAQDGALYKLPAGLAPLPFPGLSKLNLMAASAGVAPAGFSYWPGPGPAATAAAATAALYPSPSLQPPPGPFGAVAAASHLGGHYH
# Outline: as §1
# [11] = target: ETV5 (Homo sapiens, UniProt P41161 1-510); conditions: protein: recombinant; tags: N-terminal GST; dsDNA, one strand shown
# ETV5, sequence (P41161 whole entry): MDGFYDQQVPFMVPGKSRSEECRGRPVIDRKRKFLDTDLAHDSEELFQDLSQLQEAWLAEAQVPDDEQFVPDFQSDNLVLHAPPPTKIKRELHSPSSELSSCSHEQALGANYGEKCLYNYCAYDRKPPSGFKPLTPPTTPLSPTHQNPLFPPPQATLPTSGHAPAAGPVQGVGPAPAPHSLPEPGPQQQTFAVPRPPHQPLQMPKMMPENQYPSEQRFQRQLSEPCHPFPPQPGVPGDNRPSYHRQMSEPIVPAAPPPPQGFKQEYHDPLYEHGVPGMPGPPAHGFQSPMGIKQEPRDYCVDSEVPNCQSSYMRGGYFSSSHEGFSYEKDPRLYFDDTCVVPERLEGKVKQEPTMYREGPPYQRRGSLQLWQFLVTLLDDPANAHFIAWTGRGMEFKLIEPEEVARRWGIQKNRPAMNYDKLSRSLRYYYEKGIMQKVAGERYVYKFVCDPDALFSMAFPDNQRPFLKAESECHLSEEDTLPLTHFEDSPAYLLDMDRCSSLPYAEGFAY
# Outline: as §1
# [12] = target: HSF1 (Homo sapiens, UniProt Q00613 1-529); conditions: protein: recombinant; tags: N-terminal GST; chain copies: 3; dsDNA, one strand shown
# HSF1, sequence (Q00613 whole entry): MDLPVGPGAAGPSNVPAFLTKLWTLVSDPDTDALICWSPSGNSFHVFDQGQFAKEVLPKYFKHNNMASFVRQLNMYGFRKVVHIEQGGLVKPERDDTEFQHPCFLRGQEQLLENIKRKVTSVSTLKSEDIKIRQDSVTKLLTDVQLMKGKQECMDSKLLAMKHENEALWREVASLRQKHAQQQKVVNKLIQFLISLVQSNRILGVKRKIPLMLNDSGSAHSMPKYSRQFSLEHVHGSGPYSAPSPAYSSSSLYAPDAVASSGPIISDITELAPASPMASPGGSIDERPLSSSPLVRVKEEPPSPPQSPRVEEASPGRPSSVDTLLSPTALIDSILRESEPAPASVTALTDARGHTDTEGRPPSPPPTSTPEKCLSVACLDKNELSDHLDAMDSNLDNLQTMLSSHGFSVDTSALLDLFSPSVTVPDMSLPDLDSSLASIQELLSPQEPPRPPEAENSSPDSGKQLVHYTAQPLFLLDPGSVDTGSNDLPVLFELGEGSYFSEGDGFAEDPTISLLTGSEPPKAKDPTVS
# Outline: as §1
# [13] = target: T8, SPIC (Homo sapiens, UniProt Q8N5J4 1-248); conditions: protein: recombinant; tags: N-terminal GST; dsDNA, one strand shown
# T8 sequence: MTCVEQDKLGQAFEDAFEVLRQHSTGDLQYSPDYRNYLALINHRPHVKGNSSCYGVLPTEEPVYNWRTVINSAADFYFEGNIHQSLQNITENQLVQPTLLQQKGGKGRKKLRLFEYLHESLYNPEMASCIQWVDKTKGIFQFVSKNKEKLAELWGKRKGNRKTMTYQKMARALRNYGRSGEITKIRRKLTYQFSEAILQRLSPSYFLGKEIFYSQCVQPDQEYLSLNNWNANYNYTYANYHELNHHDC
# Outline: as §1
# [14] = target: ELF4 (Homo sapiens, UniProt Q99607 1-663); conditions: protein: recombinant; tags: N-terminal GST; dsDNA, one strand shown
# ELF4, sequence (Q99607 whole entry): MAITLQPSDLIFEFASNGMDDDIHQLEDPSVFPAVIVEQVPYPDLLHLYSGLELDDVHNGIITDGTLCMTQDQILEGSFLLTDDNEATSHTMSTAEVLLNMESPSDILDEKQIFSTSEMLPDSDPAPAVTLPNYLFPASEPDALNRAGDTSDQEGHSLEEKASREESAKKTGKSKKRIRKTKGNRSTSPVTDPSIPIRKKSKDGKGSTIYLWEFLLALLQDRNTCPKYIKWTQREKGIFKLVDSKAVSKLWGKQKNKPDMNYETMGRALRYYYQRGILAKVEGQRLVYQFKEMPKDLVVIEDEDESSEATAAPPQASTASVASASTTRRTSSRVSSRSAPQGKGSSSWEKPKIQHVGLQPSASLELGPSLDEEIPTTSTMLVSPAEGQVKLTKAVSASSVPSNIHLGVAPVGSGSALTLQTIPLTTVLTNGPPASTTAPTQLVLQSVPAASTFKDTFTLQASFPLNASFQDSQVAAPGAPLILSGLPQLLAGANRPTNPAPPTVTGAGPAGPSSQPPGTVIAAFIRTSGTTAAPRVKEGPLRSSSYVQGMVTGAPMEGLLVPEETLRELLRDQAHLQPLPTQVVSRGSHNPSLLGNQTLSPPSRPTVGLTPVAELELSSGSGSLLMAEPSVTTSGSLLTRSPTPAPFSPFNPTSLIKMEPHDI
# Outline: as §1
# [15] = target: T9, ELK4 (Homo sapiens, UniProt P28324-2 1-405); conditions: protein: recombinant; tags: N-terminal GST; dsDNA, one strand shown
# T9 sequence: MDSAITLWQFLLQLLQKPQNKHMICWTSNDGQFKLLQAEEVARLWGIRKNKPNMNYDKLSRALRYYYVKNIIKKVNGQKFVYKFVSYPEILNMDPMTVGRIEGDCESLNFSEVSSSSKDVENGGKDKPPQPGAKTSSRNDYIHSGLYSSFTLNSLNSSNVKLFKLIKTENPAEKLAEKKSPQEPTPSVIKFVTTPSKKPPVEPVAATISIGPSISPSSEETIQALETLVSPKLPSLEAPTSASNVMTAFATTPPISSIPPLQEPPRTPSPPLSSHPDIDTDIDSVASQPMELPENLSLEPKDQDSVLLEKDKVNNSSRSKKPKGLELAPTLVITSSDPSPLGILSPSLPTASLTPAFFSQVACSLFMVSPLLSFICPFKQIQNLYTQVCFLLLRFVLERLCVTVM
# Outline: as §1
# [16] = target: T10, ETV2 (Homo sapiens, UniProt O00321 1-342); conditions: protein: recombinant; tags: N-terminal GST; dsDNA, one strand shown
# T10 sequence: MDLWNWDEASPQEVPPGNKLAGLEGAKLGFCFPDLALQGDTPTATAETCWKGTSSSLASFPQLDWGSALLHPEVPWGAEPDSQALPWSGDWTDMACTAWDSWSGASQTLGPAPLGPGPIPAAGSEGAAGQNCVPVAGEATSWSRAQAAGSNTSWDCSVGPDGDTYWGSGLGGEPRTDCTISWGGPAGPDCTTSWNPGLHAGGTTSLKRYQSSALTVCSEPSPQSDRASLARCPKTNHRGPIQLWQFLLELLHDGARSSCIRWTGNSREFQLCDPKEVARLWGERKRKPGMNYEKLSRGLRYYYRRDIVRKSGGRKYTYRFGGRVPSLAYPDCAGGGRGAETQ
# Outline: as §1
# [17] = target: T11, ELF3 (Homo sapiens, UniProt P78545 1-371); conditions: protein: recombinant; tags: N-terminal GST; dsDNA, one strand shown
# T11 sequence: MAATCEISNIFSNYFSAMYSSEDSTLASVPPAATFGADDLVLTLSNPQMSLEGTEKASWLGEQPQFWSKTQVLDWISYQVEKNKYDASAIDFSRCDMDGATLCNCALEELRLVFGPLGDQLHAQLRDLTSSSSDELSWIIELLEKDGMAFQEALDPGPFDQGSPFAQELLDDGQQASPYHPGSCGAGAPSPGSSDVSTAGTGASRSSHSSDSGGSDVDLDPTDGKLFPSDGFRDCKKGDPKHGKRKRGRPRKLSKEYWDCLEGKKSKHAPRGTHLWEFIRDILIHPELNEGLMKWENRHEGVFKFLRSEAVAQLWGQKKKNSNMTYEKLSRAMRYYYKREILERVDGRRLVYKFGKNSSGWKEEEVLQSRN
# Outline: as §1
# [18] = target: CRX (Homo sapiens, UniProt O43186 1-299); conditions: protein: recombinant; tags: N-terminal GST; dsDNA, one strand shown
# CRX, sequence (O43186 whole entry): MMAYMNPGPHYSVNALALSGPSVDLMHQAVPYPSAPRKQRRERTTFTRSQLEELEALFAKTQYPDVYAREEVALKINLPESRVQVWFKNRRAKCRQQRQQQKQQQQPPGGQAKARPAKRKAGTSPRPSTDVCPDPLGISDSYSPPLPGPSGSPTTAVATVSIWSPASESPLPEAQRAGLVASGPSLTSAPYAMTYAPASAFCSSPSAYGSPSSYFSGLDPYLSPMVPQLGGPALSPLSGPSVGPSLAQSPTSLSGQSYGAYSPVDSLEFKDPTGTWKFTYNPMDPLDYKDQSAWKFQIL
# Outline: as §1
# [19] = target: ETV1 (Homo sapiens, UniProt P50549 1-477); conditions: protein: recombinant; tags: N-terminal GST; dsDNA, one strand shown
# ETV1, sequence (P50549 whole entry): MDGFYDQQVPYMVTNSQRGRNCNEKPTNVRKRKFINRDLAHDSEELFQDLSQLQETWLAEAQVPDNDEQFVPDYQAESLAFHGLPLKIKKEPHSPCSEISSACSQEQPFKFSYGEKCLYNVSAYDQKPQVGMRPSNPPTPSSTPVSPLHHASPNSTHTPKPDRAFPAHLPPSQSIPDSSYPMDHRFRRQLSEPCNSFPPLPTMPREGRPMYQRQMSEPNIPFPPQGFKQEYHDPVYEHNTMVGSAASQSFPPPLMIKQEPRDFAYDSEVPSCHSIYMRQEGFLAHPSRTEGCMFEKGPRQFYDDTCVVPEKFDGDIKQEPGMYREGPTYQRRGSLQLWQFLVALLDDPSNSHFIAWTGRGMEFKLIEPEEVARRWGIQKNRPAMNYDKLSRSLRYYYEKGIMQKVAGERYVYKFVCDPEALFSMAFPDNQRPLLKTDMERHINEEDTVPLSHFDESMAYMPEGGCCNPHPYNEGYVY
# Outline: as §1
sequence,measurement,setting,value
AAGCTG,binding signal,[1],"1.21 fold enrichment (6-mer frequency, TF over GST control)"
same,binding signal,[2],"1.24 fold enrichment (6-mer frequency, TF over GST control)"
same,binding signal,[3],"1.16 fold enrichment (6-mer frequency, TF over GST control)"
same,binding signal,[4],"1.13 fold enrichment (6-mer frequency, TF over GST control)"
same,binding signal,[5],"1.16 fold enrichment (6-mer frequency, TF over GST control)"
same,binding signal,[6],"1.08 fold enrichment (6-mer frequency, TF over GST control)"
same,binding signal,[7],"1.03 fold enrichment (6-mer frequency, TF over GST control)"
same,binding signal,[8],"1.14 fold enrichment (6-mer frequency, TF over GST control)"
same,binding signal,[9],"1.08 fold enrichment (6-mer frequency, TF over GST control)"
same,binding signal,[10],"1.14 fold enrichment (6-mer frequency, TF over GST control)"
same,binding signal,[11],"1.08 fold enrichment (6-mer frequency, TF over GST control)"
same,binding signal,[12],"1.25 fold enrichment (6-mer frequency, TF over GST control)"
same,binding signal,[13],"1.08 fold enrichment (6-mer frequency, TF over GST control)"
same,binding signal,[14],"1.08 fold enrichment (6-mer frequency, TF over GST control)"
same,binding signal,[15],"1.19 fold enrichment (6-mer frequency, TF over GST control)"
same,binding signal,[16],"1.17 fold enrichment (6-mer frequency, TF over GST control)"
same,binding signal,[17],"1.28 fold enrichment (6-mer frequency, TF over GST control)"
same,binding signal,[18],"1.59 fold enrichment (6-mer frequency, TF over GST control)"
same,binding signal,[19],"1.12 fold enrichment (6-mer frequency, TF over GST control)"
